Shown is part of a subset that was picked to be rich in hits.
GBA activity up – glucocerebrosidase activity enhancement; 30,000 compounds, 0.44% hits; activation, % at 10 µM; L444P Gaucher fibroblasts, 4-MU-glucoside fluorescence, 3 days; P04062; in the data active = activation above about 65%;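 note: 0% = vehicle wells and 100% = positive control wells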
* marks the source's active call; other numbers are inactive results.

SMILES	GBA activity up
Cc1ccc(C(=O)CSc2nnc(-c3cccnc3)n2N)cc1	-20.0
CON(C)c1nc(OCCNC(=O)OCc2ccc(Cl)cc2Cl)nc(N(C)C)n1	-5.0
COc1ccc2cc3cc(C(=O)NCCCN4CCOCC4)oc3nc2c1	10.8
N#Cc1ccc(CSc2nnc(-c3cnccn3)o2)cc1	-20.2
O=C(Nc1ccccc1)c1ccc(S(=O)(=O)N2CCCC2)cc1	3.8
CC1CN(S(=O)(=O)c2ccc(NC(=O)CCN3C(=O)c4ccccc4C3=O)cc2)CC(C)O1 (configuration not stated)	-38.7
O=C(NCCCn1ccnc1)Nc1ccc(Cl)c(Cl)c1	-3.0
C1CCN(c2nc(N3CCCCC3)nc(N3CCNCC3)n2)CC1	-64.8
Cc1ccc2c(c1)N(CC(=O)NCc1cccs1)C(=O)CO2	-16.7
COCCN(CCOC)S(=O)(=O)c1ccc(C(=O)Nc2nnc(C)o2)cc1	-8.5
COc1ccc(NC(=O)c2cnc3sccn3c2=O)cc1OC	7.9
CCc1ccc(NC(=O)CNS(=O)(=O)c2c(C)noc2C)cc1	-7.4
CCOC(=O)c1nnc(-c2ccccc2)o1	-17.3
CCN(CC)CCCN1C(=O)c2oc3ccccc3c(=O)c2C1c1cc(OC)ccc1OC (configuration not stated)	-1.0
CC(C)OC(=O)CSc1nnc(-c2cccnc2)n1N	67.3*
CCCn1c(NC(=O)c2ccc(Cl)c(S(=O)(=O)N3CCCC3)c2)nc2ccccc21	-8.8
CSc1nc2ccccc2n1CC(=O)Nc1c(C)n(C)n(-c2ccccc2)c1=O	-12.2
COC(=O)c1cn(NC(=O)c2ccncc2)c(=O)c2ccccc12	74.5*
Cc1cccc(NC(=O)CSc2ncnc3c2oc2ccccc23)c1	-9.8
COc1cc2c(C(=O)NCCCN3CCN(c4cccc(Cl)c4)CC3)cn(C)c(=O)c2cc1OC	84.7*
N#CN(CC(N)=O)c1nc(N2CCCCC2)nc(N2CCCCC2)n1	-1.2
CCOC(=O)CN1C(=O)CSc2ccccc21	73.1*
Cc1ccc(C(C)NC(=O)c2ccco2)cc1C (configuration not stated)	-11.4
CCCn1c(N)c(C(=O)CN2CCN(S(=O)(=O)c3cccs3)CC2)c(=O)[nH]c1=O	4.0
Cc1cc(-c2nnc(SCc3cccnc3)o2)no1	86.1*
SMILES	GBA activity up
CC1(C)CC(=O)N(CC(=O)O)c2ccccc2S1	88.5*
Cc1cc2ccccc2c(=O)n1CC(=O)N1CCN(c2cccc(Cl)c2)CC1	-13.2
Cn1cc(Cl)c(C(=O)N2CCN(c3ncccn3)CC2)n1	-41.6
O=C(c1ccc(F)cc1)N1CCN(Cc2ccccc2Br)CC1	-17.3
CCOc1ccc(-c2nc(-c3ccc(OC)cc3)no2)cc1OCC	1.4
CCOc1ccc(S(=O)(=O)N2CCN(c3ccccc3OC)CC2)c2cccnc12	-8.4
O=C1C2C(C(=O)N1Cc1cccnc1)C1C=CC2C12CC2 (configuration not stated)	-42.0
Cc1ccc(-c2csc3ncnc(Sc4nnc(CN5CCCCCC5=O)o4)c23)cc1	-6.5
CCOCCCNC(=O)c1cn(C)c(=O)c2cc(OC)c(OC)cc12	-53.3
O=C(OCCN1CCCCC1)c1cc2ccccc2o1	71.5*
CCCCN1C(=O)C2C(C(=O)Nc3cccc(OC)c3)C3C=CC2(O3)C1C(=O)NC1CCCCC1C (configuration not stated)	-2.7
O=C(CN1CCOCC1)OCCCC1CCCCC1	-42.0
O=C(O)CN1C(=O)C2(OCCCO2)c2ccccc21	3.8
O=C(Nc1cccc(NC(=O)c2nccc3ccccc23)c1)c1ccco1	6.4
C=CCSC1=N/C(=C\c2ccsc2)C(=O)S1	401.6*
CCC(=O)Nc1ccc(S(=O)(=O)Nc2cccc(C)c2)cc1OC	-5.6
O=c1cc(CSc2nnnn2-c2ccccc2)[nH]c2[nH]n(-c3ccccc3)c(=O)c12	2.4
Cc1cc(C)nc(Sc2nc(C)nc3c2oc2ccccc23)n1	136.1*
Cc1ccccc1CS(=O)(=O)Cc1ccc(C(=O)NCc2ccco2)o1	170.7*
Cc1nc2ccccc2nc1OCC(=O)Nc1cc(C(F)(F)F)ccc1N1CCOCC1	-9.6
O=C(CCCn1c(=S)[nH]c2cc3c(cc2c1=O)OCO3)N1CCN(c2ccc(F)cc2)CC1	-21.0
O=C(NCc1n[nH]c(=S)n1-c1ccccc1)c1ccco1	32.3
Cc1ccc2c(c1)C1C=CCC1C(C(=O)O)N2 (configuration not stated)	10.1
Cc1ccccc1CS(=O)(=O)Cc1ccc(C(=O)NCCCN2CCCC2=O)o1	13.4
O=C(Nc1ccccc1N1CCCC1)c1cc2ccccc2o1	-30.1
CCn1c2ccccc2c2nnc(SCC(=O)NC(CC(C)C)C(=O)OC)nc21 (configuration not stated)	-37.3
